Compounds with a hit are over-represented: about 19% of the library has one in this group of screens.
TDP1 cell CPT: DT40-hTDP1 cell growth loss with CPT; chicken DT40 Tdp1-/-;hTDP1 cells + 20 nM CPT, ATP luminescence, 48 h; Potency, µM (series often up to 46.2 µM), for the others: at the top dose activity change, negative = growth inhibition, usual class: inhibitors; actives 12% (n = 420,000); also: potency is read from the fitted curve at half-maximal effect; nearly all actives have a fitted effect of over 55% in size
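Chicken DT40 Tdp1-/- cells complemented with human TDP1, 400 cells/well, exposed to compounds plus 20 nM camptothecin for at least 48 h at 37 C; viability read as ATP content by CellTiter-Glo luminescence.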
DT40 TDP1 no CPT: qHTS for Inhibitors of human tyrosyl-DNA phosphodiesterase 1 (TDP1): qHTS in cells in absence of CPT; AID 686978, 2013; Potency, µM (highest dose often 46.2 µM), inactives show top-dose activity change, negative = growth inhibition, most hits filed as inhibitors; actives 15% (n = 420,000); DT40 Tdp1-/- hTDP1 cells, no CPT, ATP luminescence, 48 h; also: potency is read from the fitted curve at half-maximal effect; nearly all actives have a fitted effect of over 55% in size
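Cells were dispensed at 400 per well, compounds added by pin tool, plates incubated ≥48 hr at 37 °C, then CellTiter-Glo added for 30 min at room temperature before luminescence reading. Line: DT40 Tdp1-/- complemented with hTDP1; camptothecin omitted.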
ELG1 repair inh: blocks ELG1-dependent DNA repair in HEK293T cells; HEK293T ELG1-luciferase reporter, luminescence, 16 h; DNA damage induced by 5-fluorouridine; Potency, µM (doses to about 46.1 µM), for the others: at the top dose activity change, negative = inhibition, actives largely listed as inhibitors; actives 2.3% (n = 330,000); AID 504467; also: potency is read from the fitted curve at half-maximal effect; nearly all actives have a fitted effect of over 55% in size
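Cells (2,000 per well) received 5-fluorouridine plus test compound or DMSO and were incubated 16 hr at 37 °C, 5% CO2. Luciferase activity was read by luminescence 30 min after ONE-Glo addition; signal suppression marked inhibition of damage-induced ELG1 function.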
HT1080 IDH1KD tx: toxicity to HT-1080 IDH1 knockdown cells (counter line); Potency, µM (top dose mostly 46.1 µM), inactives show at the top dose activity, negative = toxicity, hits mostly cytotoxic; actives 2% (n = 360,000); HT-1080 IDH1 knockdown viability, ATP luminescence, 48 h;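 also: potency is read from the fitted curve at half-maximal effect; 0% = DMSO wells and -100% = cell-free medium wells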
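CellTiter-Glo luminescence after 48 h compound exposure at 37 degrees C of IDH1-knockdown HT-1080 cells in 5% FBS RPMI. %Activity scaled between DMSO wells and cell-free media wells, with curves fitted and assigned curve classes.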
IL1B secr inh: inhibitors of inflammasome signaling (IL-1 beta secretion) | THP-1 LPS/ATP IL-1B secretion, AlphaLISA, 16 h; active compounds read low | activity change, % at 57.5 µM | actives 4.7% (n = 360,000) | AID 743279; in the data active = activity change below about -50%; inconclusive = mostly about -30% to -49%
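Secreted IL-1B measured by AlphaLISA bead assay after 16 h compound exposure of THP-1 cells; compounds (final up to 57.5 uM) added 1 h before LPS (250 ng/mL) and ATP (1.25 mM) stimulation; lower signal means less secretion.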
HT1080NT lethal: kills 2HG-producing HT-1080-NT fibrosarcoma cells; HT-1080-NT fibrosarcoma viability, CellTiter-Glo ATP luminescence, 48 h; Potency, µM (top dose mostly 46.1 µM), for inactives: top-dose activity, negative = less viability, hits mostly cytotoxic; actives 1.6% (n = 360,000); AID 686970;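 also: NT is the 2HG producing partner of a matched IDH1 knockdown line; potency is read from the fitted curve at half-maximal effect; 0% = DMSO-treated cells and -100% = media-only wells without cells; nearly all actives have a fitted effect of over 55% in size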
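Fibrosarcoma NT cells, 750 per well in 5% FBS RPMI, were exposed to compound for 48 hours. Viability: CellTiter-Glo luminescence.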
* = called active by the depositor; ? = inconclusive; . = no result given; ! = not active in a repeat. Unless noted, calls follow the shape of the dose curve; as a rule, active = well fitted curve in the direction sought with a large enough effect; inconclusive = small, poorly fitted or top-dose-only effect, or another doubt; inactive = no such curve, though single readings can be large; an effect the other way counts as inactive or inconclusive. Unless noted, % is scaled to controls: 0 for no effect and ±100 for the full control effect.

SMILES | TDP1 cell CPT | DT40 TDP1 no CPT | ELG1 repair inh | HT1080 IDH1KD tx | IL1B secr inh | HT1080NT lethal
NS(=O)(=O)c1ccc(CNC(=O)c2ccc(C(=O)c3ccccc3)cc2)cc1 | -25% | ? | -10% | 0% | -7 | -2%
Cc1noc(C)c1C(=O)OCC(=O)Nc1ccc(S(N)(=O)=O)cc1 | -1% | 4% | 19% | 1% | 0 | 7%
CCOc1ccc2[nH]c(=O)c(CN(CCCN3CCOCC3)Cc3nnnn3Cc3ccc(OC)cc3)cc2c1 | ? | 21µM* | 2% | ? | -16 | -25%
COc1ccc(N2CCN(C(CNC(=O)c3ccc(C)cc3)c3ccc4c(c3)OCO4)CC2)cc1 (stereo not drawn) | 8.2µM* | 5.8µM* | . | . | . | .
COc1ccc2[nH]c(S(=O)Cc3ncc(C)c(OC)c3C)nc2c1 (stereo not drawn) | ? | 16µM* | -6% | -14% | 4 | -11%
CCOC(=O)c1cnc(N2CCN(C(=O)OCC)CC2)[nH]c1=O | 11% | 7% | 16% | 15% | 31 | 16%
Oc1c(CN2CCOCC2)cc(COCc2ccccc2)c2cccnc12 | 4.6µM* | 4.1µM* | ? | 13µM* | 19 | ?
COc1ccc(Cl)cc1C(=O)Nn1cnnc1 | 21% | -4% | 0% | 2% | 26 | 7%
CN1CCN(C(=O)CCN2C(=O)S/C(=C/c3ccc(Cl)cc3)C2=O)CC1 | 13µM* | 13µM* | 6% | 10% | 0 | 21%
CCCN(CCC)Cc1c(C(=O)N/N=C/c2c[nH]c3ccccc23)nnn1-c1nonc1N | -20% | -6% | 14% | 29µM* | ? | ?
CN(C(=O)COC(=O)CSc1ccc([N+](=O)[O-])cc1)c1ccccc1 | 23µM* | 29µM* | 8% | -4% | 0 | -4%
Cc1ccc(-c2nnc(SCC(=O)N/N=C/c3ccccc3C(=O)O)n2-c2ccc(C)cc2)cc1 | -13% | 5% | ? | -2% | -27 | 2%
CCC[C@@H](CNC)NC[C@H](Cc1ccccc1)NCCCCc1ccccc1 | 9.2µM* | 12µM* | -19% | ? | -70* | ?
COc1cc(Cl)c(C)cc1Nc1nc2ccccc2n2cnnc12 | -9% | ? | . | . | . | .
Cc1ccc(C)c(CS(=O)(=O)c2cn(CC(=O)N3CCCCC3)c3ccccc23)c1 | -1% | -22% | ? | 0% | 7 | 9%
CC(=O)c1cccc(N(CC(=O)NC2CCCC2)C(=O)c2csnn2)c1 | -6% | 3% | -6% | 12% | 10 | 8%
COC1=CC(=O)C=C(OC)C1(O)CC(C)=O | 4.1µM* | 3.7µM* | . | 5% | 1 | 0%
COc1ccc(C(O)c2nc(-c3cc(F)cc(F)c3)cs2)cc1 (stereo not drawn) | 16µM* | 16µM* | . | ? | -16 | ?
Cc1cccc(-c2nc(SCC(=O)Nc3ccc4c(c3)OCO4)c(-c3ccccc3)[nH]2)c1 | 21µM* | ? | . | . | . | .
COc1ccc(-c2c3c(=O)n(C)c(=O)n(C)c3cn2-c2ccccc2O)cc1 | ? | -27% | -11% | -22% | 40 | -26%
COc1ccc(C(=O)N2CCN(c3ccc(N4CCOCC4)nn3)CC2)cc1OC | 3% | 9% | 3% | 6% | 8 | 5%
CC(C)C(=O)Nc1nnc(SCc2cc(=O)n3ccccc3n2)s1 | ? | -20% | . | . | . | .
CCOC(=O)C1=CC[C@]2(C)c3c(c4ccccc4n3C)C(=O)C1N2C | -22% | -13% | 21% | 4% | 26 | 3%
COc1ccc(N2CCN(Cc3nc(-c4ccc(C)cc4)no3)CC2)cc1 | ? | 23µM* | . | . | . | .
O=C(Nc1ccc(O)c2c(=O)cc(-c3ccccc3Cl)oc12)c1ccc(Cl)c(Cl)c1 | -27% | -27% | 11% | 3% | 17 | -6%
SMILES | TDP1 cell CPT | DT40 TDP1 no CPT | ELG1 repair inh | HT1080 IDH1KD tx | IL1B secr inh | HT1080NT lethal
CCc1nc(SCc2ccc(C(=O)OC)o2)c2c(=O)n(C)c(=O)n(C)c2n1 | 15µM* | 9.2µM* | ? | 6% | 22 | -7%
O=[N+]([O-])c1cc(C(F)(F)F)cc([N+](=O)[O-])c1NCCNC(=S)Nc1ccc(Cl)c(Cl)c1 | ? | 21µM* | ? | ? | -80* | 16µM*
Cc1c(C(=O)N2CCC(C)CC2)c(S(=O)(=O)Nc2ccc(OC(F)(F)F)cc2)c(C)n1C | ? | 16µM* | . | . | . | .
COc1ccc(CCNC(=O)c2coc3ccccc3c2=O)cc1OC | -21% | -28% | -23% | -17% | 7 | -1%
Cc1ccc(C(=O)Nc2ccc(NC(=O)c3cccs3)cc2)cc1[N+](=O)[O-] | ? | -16% | -2% | 7% | -24 | 26%
Cc1cc(C)c2c(N)c(C(=O)c3ccc(Cl)cc3Cl)sc2n1 | ? | 18µM* | 10µM* | -9% | -2 | -11%
CC1Cc2cc(S(=O)(=O)NCc3ccccc3)ccc2N1C(=O)C1CC1 (stereo not drawn) | ? | ? | -5% | -3% | 0 | -9%
CN(C)c1ccc(-c2n[nH]c(=S)n2-c2ccccc2)cc1 | 1% | -16% | 3% | -4% | 12 | 0%
CCOC(=O)[C@H](CCc1ccccc1)N[C@@H](C)C(=O)N1Cc2ccccc2C[C@H]1C(=O)O | ? | 0.26µM*! | . | 5% | 4 | 18%
COc1cccc(C(=O)N(Cc2cc3cc(C)ccc3[nH]c2=O)CC2CCCO2)c1 (stereo not drawn) | ? | -23% | 0% | -7% | ? | -6%
COc1ccc(Cl)cc1/C=C1/C(=O)ON=C1C | ? | ? | 9% | 3% | -9 | -8%
